The text below walks through data of PubChem BioAssay.

A short description of assay [1]: growth inhibition, single agents and combos, ICB984, cell-based, cisplatin or BGB combos, synergistic combos for chromothripsis tumors (AID 1671451; call rule not given here;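 also: cells exposed for 96 hours before readout; 0% = vehicle DMSO and 100% = killing by high DMSO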). The conditions noted are these: ICB984 medulloblastoma cells, drug combinations, stronger effect = higher value.
The nature of assay [2]: growth inhibition, single agents and combos, HTB85, cell-based, BGB or cisplatin IC20 combos, synergistic combos for chromothripsis tumors (AID 1671453; in the data active = inhibition above about 80%;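 also: cells exposed for 96 hours before readout; 0% = vehicle DMSO and 100% = high DMSO killing control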). The conditions noted are these: HTB85 osteosarcoma cells, drug combinations, stronger effect = higher value.
Assay [3] is described as follows: growth inhibition, MDA-MB-436, cell-based, BGB or cisplatin combos, synergistic combos for chromothripsis tumors (AID 1671458; call rule not given here;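 also: cells exposed for 96 hours; 0% = vehicle DMSO and 100% = killing by high DMSO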). The conditions noted are these: MDA-MB-436 breast carcinoma growth inhibition, drug combinations, stronger effect = higher value.
Assay [4] in a line: P. berghei load reduction in hepatocytes – cell-based, HepG2, luciferase luminescence, HepG2 viability, primary screen (AID 624349; in the data active = parasite load remaining mostly below about 12%, no sharp cut-off; inactive = mostly above about 10%;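 also: 100% = mean of DMSO negative control wells on the same plate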). Particulars: P. berghei liver stage in HepG2, luciferase luminescence, concentration not given here; parasite load remaining: stronger effect = lower value; viability: measured here: HepG2 viability without parasites.
Assay [5] in a line: Wnt pathway potentiators raising nuclear beta-catenin – imaging, WNT3A-conditioned medium, mouse C2C12, NPC library, primary screen (AID 1117326; in the data active = nuclear beta-catenin stimulation mostly above about 4.2%, no sharp cut-off; inactive = mostly below about 10%). Particulars: stronger effect = higher value.
Assay [6] is described as follows: stimulators of insulin release from INS-1E, primary screen, cell-based, 5 mM glucose, NPC library (AID 1117329;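 active = compound raises insulin release from rat beta cells at 5 mM glucose, no numeric limit stated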). The conditions noted are these: rat INS-1E insulin secretion, at 10 µM, stronger effect = higher value.
A short description of assay [7]: growth inhibition of GSK3B-pretreated HCT116 cells – cell-based, CellTiter-Glo, 0.2 to 20 µM (AID 1117336;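 active = compounds lowering colon cancer cell viability after pretreatment blocking the GSK3B kinase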). Particulars: HCT116 viability after GSK3B inhibitor, at 20 µM, stronger effect = higher value.
Assay [8] is described as follows: inhibition of endothelial tube formation, primary screen, imaging, VEGF stimulated, CD31 staining, tube area, NPC library (AID 1117340;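 active = compound that reduces growth-factor-driven endothelial tube area in a mixed cell culture, no cutoff stated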). The conditions noted are these: VEGF-stimulated ADSC/ECFC co-culture, at 10 µM, stronger effect = higher value.
A short description of assay [9]: GLP1 release stimulators, primary, NCI-H716, NPC library (AID 1117341;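 active = compound raises GLP1 secretion from the human gut endocrine cells, with no numeric limit stated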). Particulars: NCI-H716 cells, at 10 µM, stronger effect = higher value.
A short description of assay [10]: HCT116 colon cancer cell growth inhibition, primary screen, CellTiter-Glo luminescence, NPC library (AID 1117342;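 active = compounds that lower survival of HCT116 colon cancer cells in the luminescence readout, no numeric limit stated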). The conditions noted are these: at 20 µM (top of the series). Background: ATP-based viability assays read luminescence as a measure of living cells.
Assay [11] in a line: reduced SW480 viability measured with CellTiter-Glo, NPC library, primary (AID 1117343;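 active = compounds that lower viability of the colon cancer cells in the luminescence readout, with no numeric limit stated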). The conditions noted are these: CellTiter-Glo luminescence; at 20 µM (top of the series) unless noted.
Assay [12] in a line: NPC library primary testing for decreased DLD-1 cell viability via CellTiter-Glo (AID 1117346;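 active = compounds that lower survival of DLD-1 colon cancer cells in the luminescence readout, no cutoff given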). Particulars: DLD-1 viability, CellTiter-Glo luminescence; at 20 µM (top of the series).
A short description of assay [13]: EMT-state selective cytotoxicity in co-culture – imaging, PC-3E GFP, TEM4-18 mCherry, primary screen (AID 1345086;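 active = compounds killing one labelled cell type while sparing the other, by normalised counts and ratio limits, not self-fluorescent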;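 as to all read-outs here: cells exposed to compound for 72 h before imaging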;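 as to red/green cell ratio (normalised): normalised mesenchymal count divided by normalised epithelial count so high means epithelial killing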). The conditions noted are these: PC-3E GFP / TEM4-18 mCherry co-culture, imaging cell counts, at 1 µM; for red/green cell ratio (normalised): actives lie on both sides, counts scaled to control wells, 1 = unselective.
Assay [14] in a line: viability loss with induced miR-34 in A549 – imaging, A549 dox-inducible miR-34, nuclei and caspase counts, primary screen (AID 1347080). Particulars: A549 miR-34 inducible, Hoechst nuclei count, 48 h.
Assay [15] is described as follows: MELAS cybrid and Rieske KO viability enhancers – cell-based, MELAS cybrids, Rieske KO mouse fibroblasts, CellTiter-Glo, primary screen (AID 1508586;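 active = mean z-score across replicates of 1.96 or higher in either the MELAS or the Rieske mutant cell line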;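 also: z relative to plate mean and SD of compound and empty wells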). Particulars: low glucose.
Assay [16] addresses NAD(+) hydrolase SARM1 (Homo sapiens) (UniProt Q6SZW1). The assay is described as follows: blocking NAD cleavage by SARM1 SAM-TIR – cell lysate, NAD-Glo luminescence (AID 1508614;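 active = compound whose remaining NAD level is above about 45 nM, limit read from the data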;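 also: higher remaining NAD means stronger inhibition of SARM1 NADase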). Particulars: SAM-TIR HEK293T lysate NADase, at 1 µM, stronger effect = higher value.
Assay [17] in a line: compounds altering viability of human ES cells (AID 493140; call rule not given here;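 also: cells exposed to compounds for four days before counting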). The conditions noted are these: human embryonic stem cell survival screen; stronger effect = higher value.
Setting [18] is: measured here: epithelial PC-3E GFP cell survival.
Setting [19] is: measured here: mesenchymal TEM4-18 mCherry cell survival.
Setting [20] is: stronger effect = lower value, cell number ratio, induced over uninduced.
[21] abbreviates: measured here: relative caspase fold change +Dox/-Dox.
The mark [22] stands for this setting: measured here: total cells with miR-34 induction, stronger effect = lower value.
Setting [23] is: measured here: total cells without miR-34 induction.
The mark [24] stands for this setting: MELAS cybrid survival, CellTiter-Glo 48 h, stronger effect = higher value.
Where [25] appears, read: Rieske KO mouse fibroblast survival, CellTiter-Glo 72 h.

The inhibition is the drop in the measured response relative to a control, in per cent. For orientation: viability means a read-out of living cells in per cent, often relative to untreated cells.

Where “and” joins values, the source holds several entries; their conditions need not be identical. Identical values can stand only once. Calls of active or inactive are those of the source.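 The calls were made as follows, unless noted: active = compounds whose cell count with miR-34 switched on is under 0.7 times the count with it off; inactive = the rest.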

Sequence of NAD(+) hydrolase SARM1 (Homo sapiens) (Q6SZW1 whole entry, looked up): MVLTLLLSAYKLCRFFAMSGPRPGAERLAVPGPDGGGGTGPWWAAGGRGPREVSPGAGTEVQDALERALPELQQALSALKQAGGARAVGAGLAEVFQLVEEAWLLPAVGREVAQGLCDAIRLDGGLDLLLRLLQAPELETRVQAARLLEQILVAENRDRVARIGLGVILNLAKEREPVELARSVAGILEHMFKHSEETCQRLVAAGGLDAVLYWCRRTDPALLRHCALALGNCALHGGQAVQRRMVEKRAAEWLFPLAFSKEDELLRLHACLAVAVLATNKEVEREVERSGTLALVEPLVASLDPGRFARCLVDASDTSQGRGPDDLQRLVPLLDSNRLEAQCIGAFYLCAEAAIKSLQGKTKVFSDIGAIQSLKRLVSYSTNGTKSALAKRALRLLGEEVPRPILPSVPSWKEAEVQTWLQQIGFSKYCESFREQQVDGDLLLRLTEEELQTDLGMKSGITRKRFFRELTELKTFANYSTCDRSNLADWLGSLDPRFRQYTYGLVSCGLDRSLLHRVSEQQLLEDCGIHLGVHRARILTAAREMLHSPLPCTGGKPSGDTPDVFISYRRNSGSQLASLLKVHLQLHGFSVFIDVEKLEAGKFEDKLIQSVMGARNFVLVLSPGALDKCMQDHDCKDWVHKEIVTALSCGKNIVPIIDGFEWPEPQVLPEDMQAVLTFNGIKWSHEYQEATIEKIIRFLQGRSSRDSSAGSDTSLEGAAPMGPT

Regarding `N=C(N=C(N)N)N1CCOCC1`, the inhibition in [1] (BGB IC20 combo, at 0.005 µM) was 3.73%; in assay [1] (BGB IC40 combo, at 0.005 µM), -7.45%; in [1] (BGB IC40 combo, at 0.05 µM), -3.82%; in assay [1] (at 0.5 µM), -14.1% (inactive); in [1] (cisplatin combo, at 0.05 µM), -6.72%; in [1] (cisplatin combo, at 0.5 µM) it was -17.9%. For the same molecule, the inhibition in assay [1] (cisplatin combo, at 5 µM) was -29%; in assay [1] (measured here: 5 uM single agent, at 5 µM), -1.94%; in [2] (at 0.5 µM) it was -5.39% (inactive); in [2] (measured here: with BGB IC20, at 0.5 µM) it was 1.31%; in [2] (measured here: with BGB IC20, at 5 µM) it was -31%; in [2] (measured here: with cisplatin IC20, at 0.5 µM) it was -27.9%. The inhibition is -17.8% in assay [2] (measured here: with cisplatin IC20, at 5 µM); -7.35% in [2] (single agent, at 5 µM); -3.31% (inactive) in [3] (at 0.5 µM); -4.36% in [3] (measured here: BGB combination, at 0.5 µM); -6.45% in [3] (measured here: BGB combination, at 5 µM); -3.15% in assay [3] (measured here: cisplatin combination, at 0.5 µM). Besides, the inhibition in [3] (measured here: cisplatin combination, at 5 µM) is -8.98%.

On to `CCCN(CCC)CCc1cccc2c1CC(=O)N2`, for which, in assay [4], the parasite load remaining is 55.3% (inactive). Also, in assay [4], the viability was determined as 102%. Besides, the nuclear beta-catenin stimulation in assay [5] (at 10 µM) was 2.8% (inactive); in assay [5] (stimulation, at 2 µM), 1.5%. Moreover, the insulin secretion stimulation in [6] is 2.8% (inactive). Further, the viability decrease in assay [7] was 8% (inactive). Also, the tube area decrease in assay [8] is -10% (inactive). In [9], the GLP1 secretion stimulation was 3.9% (inactive). The inhibition of viability in assay [10] is 21.3% (inactive). In addition, the viability decrease (inhibition) in [11] is 29.8% (inactive); in [12], 26.9% (inactive). In addition, in assay [13], the red/green cell ratio (normalised) was 1.06 (inactive). Besides, the normalised cell number is 0.99 in [13] (setting [18]) and 1.05 in assay [13] (setting [19]). Further, the fold change is 0.948 (inactive) and 0.94 (inactive) and 0.88 (inactive) in assay [14] (setting [20]); 1.29 and 1.47 and 5.03 in [14] (setting [21]). In addition, the cell count was 9580 and 9680 and 11700 in [14] (setting [22]); 10100 and 10300 and 13300 in assay [14] (setting [23]). For the same molecule, the z-score was 0.118 (inactive) and -0.361 (inactive) in assay [15] (setting [24]); 0.253 and -0.254 in assay [15] (setting [25]). For the same molecule, in assay [16], the remaining NAD was 10 nM (inactive).

With `O=C(O)CN(CCN(CC(=O)O)CC(=O)O)CCN(CC(=O)O)CC(=O)O`, the survival in assay [17] was 5 (inactive). Further, the parasite load remaining in assay [4] was 120% (inactive) and 34.8% (inactive). Moreover, the viability in assay [4] is 101% and 170%. The nuclear beta-catenin stimulation in assay [5] (at 10 µM) was -0.8% (inactive); in [5] (stimulation, at 2 µM), -1.5%. Besides, the insulin secretion stimulation in assay [6] is 1.5% (inactive). Further, the viability decrease in assay [7] was 79% (active). Also, in assay [8], the tube area decrease is -14.3% (inactive). Besides, the GLP1 secretion stimulation in assay [9] was 0.1% (inactive). The inhibition of viability in assay [10] was 53.1% (active). Moreover, the viability decrease (inhibition) in assay [11] was 79.5% (active); in assay [12], 31.1% (inactive). The red/green cell ratio (normalised) in assay [13] is 1.45 (inactive). Also, the normalised cell number in [13] (setting [18]) turned out to be 0.48; in assay [13] (setting [19]) it was 0.7. For the same molecule, the fold change in assay [14] (setting [20]) was 1.07 (inactive) and 0.79 (inactive) and 0.864 (inactive); in assay [14] (setting [21]), 1.26 and 1.98 and 3.01. For the same molecule, the cell count was 8980 and 7930 and 10700 in assay [14] (setting [22]); 8380 and 10000 and 12300 in assay [14] (setting [23]). Also, the values for the z-score in assay [15] (setting [24]) and in assay [15] (setting [25]) were 0.621 (inactive) and 0.97, respectively. In addition, the remaining NAD in assay [16] is 10 nM (inactive).

With `COc1ccc2[nH]c(S(=O)Cc3ncc(C)c(OC)c3C)nc2n1` (stereo not drawn), the parasite load remaining in assay [4] is 0.57% (active). Also, in [4], the viability came to 93%. Besides, the nuclear beta-catenin stimulation in assay [5] (at 10 µM) was 5.2% (inactive); in assay [5] (stimulation, at 2 µM), -0.9%. The insulin secretion stimulation in assay [6] is 4.2% (inactive). The viability decrease in assay [7] was 16.5% (inactive). Also, the tube area decrease in [8] was 14.1% (inactive). Further, in assay [9], the GLP1 secretion stimulation was 4.6% (inactive). Also, the inhibition of viability in assay [10] was 4.9% (inactive). For the same molecule, the viability decrease (inhibition) was -1.6% (inactive) in assay [11] and 4.3% (inactive) in assay [12]. Besides, the red/green cell ratio (normalised) in assay [13] was 1.06 (inactive). Moreover, the normalised cell number amounted to 1.01 in assay [13] (setting [18]) and 1.07 in assay [13] (setting [19]). Further, the fold change in assay [14] (setting [20]) was 0.835 (inactive); in [14] (setting [21]) it was 1.32. Besides, the results for the cell count in [14] (setting [22]) and in assay [14] (setting [23]) were 8340 and 9990, respectively. Also, the z-score was 1.95 (inactive) and 1.02 in [15] (setting [24]); 0.213 and 2.3 in assay [15] (setting [25]). Also, in assay [16], the remaining NAD was 77 nM (active).
